Screens (PubChem BioAssay)
An excerpt weighted towards active compounds, which were near 2.2% of everything screened.
M1 antag: blocks human M1 muscarinic receptor; 360,000 compounds, 1.3% hits; P11229; CHO-K1 hM1, Fluo-8 calcium fluorescence, ACh EC80 antagonist; inhibition, % at 3 µM;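 active = percent inhibition above its own plate's cutoff, namely the mean of that plate's compound wells plus 3 SD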;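 note: peak over basal fluorescence ratio during 140 s after agonist addition; 0% = ACh EC80 plus DMSO and 100% = DMSO alone without agonist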
Target sequence (P11229 whole entry, looked up): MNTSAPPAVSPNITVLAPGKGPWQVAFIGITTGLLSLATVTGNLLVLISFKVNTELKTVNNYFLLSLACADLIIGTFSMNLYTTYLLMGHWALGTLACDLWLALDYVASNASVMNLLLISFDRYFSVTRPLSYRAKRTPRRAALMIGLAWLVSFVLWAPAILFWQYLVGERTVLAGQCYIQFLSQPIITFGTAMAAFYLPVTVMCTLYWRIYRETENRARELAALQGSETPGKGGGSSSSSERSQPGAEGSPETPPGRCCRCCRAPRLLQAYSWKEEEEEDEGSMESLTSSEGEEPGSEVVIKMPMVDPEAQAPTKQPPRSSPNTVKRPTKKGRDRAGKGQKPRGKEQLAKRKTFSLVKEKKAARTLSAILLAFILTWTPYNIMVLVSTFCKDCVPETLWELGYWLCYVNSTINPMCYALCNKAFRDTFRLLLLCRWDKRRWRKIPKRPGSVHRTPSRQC
CHRM4 antagonist: CHRM4 antagonism in calcium assay | P08173 | CHO-hM4 cells, ACh EC80, Fluo-8 calcium fluorescence | inhibition, % at 3 µM | 360,000 compounds, 0.73% hits | AID 624125;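 active = inhibition above its plate's cutoff, the mean inhibition of sample wells plus 3 SD, cut at about 27% in these data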;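 note: 0% = acetylcholine EC80 with DMSO and 100% = DMSO without agonist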
CHRM1 PAM: positive allosteric modulators of human M1 muscarinic receptor; activation, % at 3 µM; AID 588819; P11229; 360,000 compounds, 0.088% hits; CHO-K1 hM1, Fluo-8 calcium fluorescence, ACh EC20; 0% = ACh EC20, 100% = maximal ACh; in the data active = activation above about 19%, passing the limit was not always enough
CHRM1 agonist: agonists of human M1 muscarinic receptor; activation, % at 3 µM; CHO-K1 hM1, Fluo-8 calcium fluorescence, agonist mode; 0% DMSO, 100% acetylcholine EC100; AID 588814; 360,000 compounds, 0.33% hits; P11229;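 active = activation above the run's mean compound activation plus 3 SD, cut at about 16% in these data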;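 note: peak over basal fluorescence ratio within a 140 s kinetic read after compound addition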
M4 ag: agonists of human muscarinic M4 receptor (CHRM4); P08173; CHO-K1 hM4/Gqi5, Fluo-8 calcium fluorescence; vehicle 0%, full acetylcholine response 100%; activation, % at 3 µM; 360,000 compounds, 0.14% hits;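 active = activation above the run mean over all test wells plus 3 SD, cut at about 32% in these data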;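 note: peak over basal fluorescence ratio per well then scaled between controls; 0% = DMSO wells and 100% = acetylcholine at EC100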
M4 PAM: positive allosteric modulators of human muscarinic M4 receptor. AID 624126. 360,000 compounds, 0.4% hits. activation, % at 3 µM. P08173. CHO-K1 hM4/Gqi5, Fluo-8 calcium fluorescence, ACh EC20; 0% = ACh EC20, 100% = maximal ACh;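 active = activation above its plate's cutoff, the mean activation of sample wells plus 3 SD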
Starred values were filed as active, the others as inactive.

SMILES	M1 antag	CHRM4 antagonist	CHRM1 PAM	CHRM1 agonist	M4 ag	M4 PAM
Cc1cc2c(cc1C)N(C(=O)CSC1=NCCS1)C(C)(C)c1ssc(=S)c1-2	54.0*	15.2	-29.0	-12.3	-1.2	-15.8
Cc1cc2cc(CNC(=O)c3ccc(S(=O)(=O)N4CCOCC4)cc3)ccc2n1C	75.8*	39.2*	-31.4	-10.1	2.1	-15.5
COc1ccc(S(=O)(=O)N2CCCCCC2)cc1C(=O)NCc1ccco1	-9.2	-8.6	8.2	-1.7	3.0	-2.3
O=c1nc2n(c3ccc(Br)cc13)CCS2	5.1	32.9*	1.9	-5.1	3.6	21.2
CC(C)N(CC#CCC1(O)c2ccccc2-c2ccccc21)CCO	3.8	0.1	-5.0	-11.4	3.0	-3.5
CCN(CC)C(=O)N1CCN(S(=O)(=O)c2ccccc2)CC1	-25.7	-17.3	27.7*	-1.1	1.2	9.6
Cc1cc(/C=C\c2ccc3cc(N(C)C)ccc3[n+]2C)c(C)n1-c1ccccc1	90.0*	45.3*	-28.4	26.1*	19.8	-18.8
CCOc1ccccc1NC(=O)CCN1CCN(S(=O)(=O)c2ccc(Br)cc2)CC1	-7.9	2.7	13.8	0.3	6.0	15.7*
O=C(Nc1ccc(N2CCN(C(=O)c3ccc(Cl)cc3)CC2)cc1)c1cccnc1	4.7	11.3	-0.8	-1.2	9.4	-6.0
CN(Cc1ccc(F)cc1)S(=O)(=O)c1ccc2[nH]c(=O)[nH]c2c1	-29.2	-2.9	17.8	1.7	1.3	6.9
CN1Cc2ccccc2N(CC(=O)NCc2ccccc2)C1=O	-0.8	-0.2	6.3	-1.9	1.3	0.6
CCC1(c2ccccc2)NC(=O)N(CC(=O)Nc2ccccc2N2CCCCC2)C1=O (configuration not stated)	7.6	2.8	0.1	36.9*	27.9	-5.6
Cc1cc(Cl)ccc1OCC(=O)NNC(=O)c1ccco1	-21.3	-4.3	15.7	-0.6	0.8	2.1
O=C(CSCc1ccc(F)cc1)N1CCN(c2ccccc2)CC1	-5.9	-14.5	1.4	-3.3	5.2	30.5*
C[C@H](CO)N1C[C@H](C)[C@@H](CN(C)S(=O)(=O)c2cccs2)Oc2ccc(NS(=O)(=O)c3cn(C)cn3)cc2C1=O	11.8	9.1	-5.0	-7.7	0.8	-1.4
CN(C)S(=O)(=O)N1CCN(c2ccccc2)CC1	-34.8	-2.0	29.6*	8.0	0.6	1.6
CCOC(=O)C(=O)Nc1ccc(OC)c(Cl)c1	-12.5	-3.3	11.4	-6.9	2.4	23.1*
O=C(c1ccc(S(=O)(=O)Nc2cccc(C(F)(F)F)c2)cc1)N1CCOCC1	-0.7	10.2	-0.8	2.4	6.6	-6.9
CC[C@H](C)[C@H](NC(N)=O)C(=O)Nc1ccc(S(=O)(=O)NC(C)C)cc1	-26.4	29.8*	6.2	-3.6	0.5	-4.7
CCC1(c2ccc(F)cc2)NC(=O)N(CC(=O)Nc2ccc(C(N)=O)cc2)C1=O (configuration not stated)	-17.1	6.6	17.3	3.0	1.4	2.3
COC(=O)c1c(C(=O)OC)c(-c2cccc(F)c2)n2c1CS(=O)C2 (configuration not stated)	-12.6	-4.8	9.8	-2.7	1.2	-5.7
CC1CCN(CC(=O)N2c3ccccc3CCc3ccccc32)CC1	72.2*	23.8	-27.1	-7.0	0.8	-19.0
Cn1cc(CCCC(=O)NCc2ccccc2)c2ccccc21	-1.5	-10.1	3.7	-3.2	1.6	0.4
O=C(CN1C(=O)c2ccccc2C1=O)Nc1cc([N+](=O)[O-])ccc1O	-2.8	-1.2	6.2	-1.0	2.2	6.4
Fc1ccccc1COc1cccc(/C=N/n2cnnc2)c1	1.4	10.0	5.0	-2.4	0.5	-0.2
SMILES	M1 antag	CHRM4 antagonist	CHRM1 PAM	CHRM1 agonist	M4 ag	M4 PAM
COC(=O)Cn1ccc(-c2ccc(Cl)cc2)c(C#N)c1=O	1.2	3.4	1.8	-3.5	3.0	1.5
CCOc1c(Cl)cc(CNc2ccc(N3CCCC3)cc2)cc1OC	-10.6	0.2	8.4	-3.7	1.2	13.7
COc1ccc(CN2CCN(CCC(C)C)C(CCO)C2)cc1Cn1cccn1 (configuration not stated)	4.5	3.0	-2.3	-10.2	0.1	-8.1
O=C(Nc1ccc(-c2nc3ccccc3c(=O)o2)cc1)c1ccco1	13.6	0.6	-6.1	0.2	-2.9	5.5
COc1cc(CCc2ccccc2)c(C(=O)O)c(O)c1CC=C(C)C	-4.0	-11.1	-4.8	-2.7	3.6	1.9
O=C(Cn1nc(-c2ccccc2)c2ccccc2c1=O)Nc1ccc(F)cc1	2.0	-0.6	6.7	0.7	0.4	1.4
NC(=O)c1ccsc1NC(=O)COC(=O)/C=C/c1ccccc1[N+](=O)[O-]	23.3	31.3*	-19.9	4.8	22.8	-8.5
CC1CCCN(CCSc2ccc(Cl)cc2)C1 (configuration not stated)	36.9*	8.3	-25.0	-6.8	0.5	-10.3
CC(=O)c1cccc(NC(=O)c2cc(-c3cccs3)on2)c1	-5.2	-25.3	3.8	-3.8	1.4	15.8*
Cc1cc(C)c2c3c(sc2n1)C(=O)N(c1ccccc1)CC(=O)N3	5.9	31.7*	0.2	-2.5	3.1	16.8
CCN1CCN(c2ccc(NC(=O)c3ccc(Cl)c(S(=O)(=O)N4CCCC4)c3)cc2)CC1	99.5*	47.9*	-26.5	-6.9	7.9	-13.2
COc1cccc(S(=O)(=O)Nc2cccc(C(=O)N3CCOCC3)c2)c1	53.7*	36.2*	-20.9	-6.7	0.8	-16.9
Cc1cc(NC(=O)CSc2nccn2C)n(-c2ccccc2)n1	-8.9	-1.6	20.9	4.0	0.5	-10.0
CCOC(=O)N1CCC(N2CCN(S(=O)(=O)c3ccc(OC)cc3)CC2)CC1	6.6	-6.4	-4.5	7.0	3.0	7.8
COCCNC(=S)N/N=C(\C)c1ccc(OC(F)F)cc1	-7.8	-28.3	3.5	-5.3	0.5	2.7
Cc1ccccc1CS(=O)(=O)c1nnc([C@H](Cc2ccccc2)NC(=O)OC(C)(C)C)o1	1.7	78.8*	3.0	-6.7	5.1	-14.4
CC(=O)N1CCc2cc(S(=O)(=O)N3CCc4ccccc43)ccc21	59.7*	-15.7	-23.5	0.7	14.3	-4.0
Cc1ccc(C(=O)c2coc3cc([N+](=O)[O-])c(O)c([N+](=O)[O-])c23)cc1	-7.9	-2.0	11.7	-5.9	-1.4	31.4*
